These results are taken from PubChem BioAssay (NCATS).

Unmarked numbers belong to inactive results. Inconclusive results are not listed. A call without a number means that no potency is given here. Activity calls are given as the source filed them. Unless noted, calls follow the shape of the dose curve; as a rule, active = well fitted curve in the direction sought with a large enough effect; inconclusive = small, poorly fitted or top-dose-only effect, or another doubt; inactive = no such curve, though single readings can be large; an effect the other way counts as inactive or inconclusive.

Chain of Cytochrome P450 3A4 (Homo sapiens) (P08684 whole entry, looked up): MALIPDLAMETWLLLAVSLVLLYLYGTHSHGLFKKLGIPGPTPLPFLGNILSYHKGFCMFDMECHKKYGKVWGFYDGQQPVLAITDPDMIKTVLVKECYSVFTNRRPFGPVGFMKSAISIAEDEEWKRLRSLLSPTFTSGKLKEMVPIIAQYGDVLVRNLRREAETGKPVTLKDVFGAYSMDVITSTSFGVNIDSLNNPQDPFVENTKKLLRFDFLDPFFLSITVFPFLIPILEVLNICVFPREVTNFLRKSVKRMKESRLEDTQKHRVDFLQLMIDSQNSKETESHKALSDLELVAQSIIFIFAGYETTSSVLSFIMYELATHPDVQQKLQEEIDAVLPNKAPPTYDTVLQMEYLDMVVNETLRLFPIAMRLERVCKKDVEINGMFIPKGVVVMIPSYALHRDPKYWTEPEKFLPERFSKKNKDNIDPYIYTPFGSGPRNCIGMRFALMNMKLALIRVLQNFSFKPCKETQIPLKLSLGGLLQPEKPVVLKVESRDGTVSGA
Chain of 3',5'-cyclic-AMP phosphodiesterase 4B (Homo sapiens) (Q07343 whole entry, looked up): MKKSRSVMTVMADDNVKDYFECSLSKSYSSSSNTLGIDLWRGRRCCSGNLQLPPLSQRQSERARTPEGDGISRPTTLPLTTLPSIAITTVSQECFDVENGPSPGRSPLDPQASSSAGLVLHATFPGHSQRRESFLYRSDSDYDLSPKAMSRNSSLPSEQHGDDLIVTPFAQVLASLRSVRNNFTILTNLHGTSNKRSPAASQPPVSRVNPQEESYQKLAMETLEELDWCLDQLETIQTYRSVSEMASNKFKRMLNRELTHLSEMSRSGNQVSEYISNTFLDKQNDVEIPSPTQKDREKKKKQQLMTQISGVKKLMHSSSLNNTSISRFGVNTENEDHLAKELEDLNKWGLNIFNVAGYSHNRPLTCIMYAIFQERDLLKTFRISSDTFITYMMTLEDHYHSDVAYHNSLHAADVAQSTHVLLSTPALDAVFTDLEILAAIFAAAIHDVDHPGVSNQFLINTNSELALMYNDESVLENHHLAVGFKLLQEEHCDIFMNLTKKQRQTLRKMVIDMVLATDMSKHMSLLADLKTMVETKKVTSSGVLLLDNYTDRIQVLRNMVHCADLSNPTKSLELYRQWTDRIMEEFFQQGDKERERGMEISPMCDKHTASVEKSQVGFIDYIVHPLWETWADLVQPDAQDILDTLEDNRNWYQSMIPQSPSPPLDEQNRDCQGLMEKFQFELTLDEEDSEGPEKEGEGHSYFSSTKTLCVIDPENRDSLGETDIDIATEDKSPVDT

The first assay addresses 3',5'-cyclic-AMP phosphodiesterase 4B (Homo sapiens) (UniProt Q07343). Kind of assay: qHTS Assay for Inhibitors of PDE-IV (AID 607; active = well fitted activation curve with a large enough effect in the main read-out, with a control signal flat, not every such curve was filed as active). The following applies: HEK293 ACTOne CNG channel cells, membrane potential fluorescence; series mostly up to 22.9 µM. In short, it runs like this:
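Live HEK293 cells with a modified cyclic nucleotide-gated (CNG) channel report intracellular cAMP via membrane-potential dye fluorescence (ex 535/em 590 nm). Endogenous PDE-IV was targeted. Compounds were tested at up to 22.9 uM final; RO 20-1724 100 uM served as control.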
In general terms: qHTS replaces the single test concentration by a dilution series.
As to `O=C(c1cccc(F)c1)N1CCC2(CC1)CN(C(c1ccccc1)c1ccccc1)C2`, the Potency result was “inactive”.

In the case of `COc1cccc(Cn2c(=O)c(-c3ccc(Cl)cc3)nc3cnc(N(C)C)nc32)c1`, the Potency entry was “inactive”.

As to `O=C(Nc1cccc(F)c1)N1CCC2(CC1)CCN(C(=O)c1cccc(F)c1)CC2`, the Potency result is “inactive”.

In the case of `COc1ccc(C(=O)N2CCC[C@@]3(CCN(C(=O)Nc4cccc(F)c4)C3)C2)cc1`, the Potency result was “inactive”.

For the compound `Cn1cccc1C(=O)N1CCC2(CC1)CN(C(=O)Nc1cccc(C#N)c1)C2`, the Potency entry is “inactive”.

As for `COC(=O)N1CCC[C@@]2(CCN(Cc3cc(C(F)(F)F)cc(C(F)(F)F)c3)C2)C1`, the Potency entry was “inactive”.

Regarding `COc1cccc(Cn2c(=O)c(-c3ccc(F)c(F)c3)nc3cncnc32)c1`, the Potency entry is “inactive”.

For `Cc1noc(C)c1C(=O)N1CCC2(CCCN(c3ncccn3)C2)CC1`, the Potency entry is “inactive”.

With `O=c1c(-c2ccc(F)cc2)nc2cnc(Nc3ccccc3)nc2n1C1CC1`, the Potency entry is “inactive”.

Another assay has as its target Cytochrome P450 3A4 (Homo sapiens) (UniProt P08684). Description: qHTS Assay for Activators of Cytochrome P450 3A4 (AID 885). Also: nearly all actives have a fitted effect of over 65% in size. The following applies: recombinant CYP3A4, Luciferin-PPXE luminescence, 60 min; series mostly up to 57.1 µM. In short, it runs like this: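 Using 20nM recombinant human CYP3A4 in potassium phosphate (200mM), substrate Luciferin-PPXE at 25uM, luminescent luciferin detection followed a 60-min RT NADPH reaction; data scaled to 57 uM ketoconazole.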
Take `COCCn1c(=O)cnc2cnc(OCc3ccccc3)nc21`: the Potency result is “inactive”.

For `Cc1nc2cnc(OCc3ccccc3)nc2n(CCC#N)c1=O`, the Potency entry is “inactive”.

Consider `O=c1c(-c2cccc(F)c2)nc2cncnc2n1Cc1ccccc1`, for which the Potency result was “inactive”.

As to `COc1ccc(-n2c(=O)c(-c3ccc(F)cc3)nc3cnc(OC)nc32)cc1`, the Potency result is “inactive”.

With `COc1cccc(Cn2c(=O)c(-c3cccc(F)c3)nc3cncnc32)c1`, the Potency result is “inactive”.

Consider `O=c1c(-c2cccc(Cl)c2)nc2cncnc2n1Cc1ccc(F)cc1`, for which the Potency result was “inactive”.

For the compound `Cc1cccc(CNc2ncncc2-c2cccc(NS(C)(=O)=O)c2)c1`, the Potency result was “inactive”.

For the compound `O=c1c(-c2ccc(Cl)cc2)nc2cncnc2n1Cc1ccccc1`, the Potency result is “inactive”.

Consider `COc1ccc(-c2nc3cnc(OC)nc3n(C3CC3)c2=O)cc1`, for which the Potency result is “inactive”.

On to `COc1ccc(-c2nc3cnc(OC)nc3n(Cc3cccc(OC)c3)c2=O)cc1`, for which the Potency entry was “inactive”.

Tested on in the next assay: not listed separately
Description: qHTS Assay for Identification of Small Molecule Agonists for Hypoxia Response Element Signaling Pathway (AID 914; active = well fitted activation curve with a large enough effect in the signal ratio, with a control signal flat, not every such curve was filed as active; the % refers to the signal ratio; also: potency is read from the fitted curve at half-maximal effect). The following applies: ME-180 (cervical carcinoma) HRE-bla reporter, beta-lactamase ratio, CoCl2, 17 h; activation: hits give high values. In short, it runs like this: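 Reporter activity (beta-lactamase, CCF4 460nm/530nm ratio) in HRE-bla ME-180 cells is recorded after 17 h compound exposure with EC50 CoCl2 at 37 degrees Celsius. AC50 values come from titration data.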
Regarding `COc1ccc(Oc2ncc3nc(C)c(=O)n(C4CC4)c3n2)cc1`, the activation is -6.35%.

For the compound `Cc1cccc(CNc2ncncc2-c2cccc(NS(C)(=O)=O)c2)c1`, the activation was 3.55%.

For `O=c1c(-c2ccc(Cl)cc2)nc2cncnc2n1Cc1ccccc1`, the activation was -4.75%.

`COc1cccc(Cn2c(=O)c(-c3ccc(Cl)cc3)nc3cnc(N(C)C)nc32)c1`: the Potency was 0.316 µM (active).

Tested on in the next assay: not listed separately
Kind of assay: Primary qHTS for small molecule stabilizers of the endoplasmic reticulum resident proteome: Secreted ER Calcium Modulated Protein (SERCaMP) assay (AID 1508630). The conditions noted are these: SH-SY5Y GLuc-SERCaMP (Gaussia luciferase released on ER calcium loss) secretion, thapsigargin, luminescence; series mostly up to 38.4 µM. In short, it runs like this: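 The SH-SY5Y reporter protocol was run at 3 concentrations up to 38.3 uM (primary) or 11 concentrations (follow-up): 16 h compound, 100 nM thapsigargin for 4 h, then extracellular luciferase luminescence.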
Turning to `COCCn1c(=O)cnc2cnc(OCc3ccccc3)nc21`, the result was inactive.

Consider `COc1ccc(NC(=O)N2CC3(CCN(C(=O)c4cccc(F)c4)CC3)C2)cc1`, for which the outcome was inactive.

With `COc1ccc(C(=O)N2CCC[C@@]3(CCN(Cc4ccccc4OC)C3)C2)cc1`, the outcome was inactive.

Take `Cc1nc2cnc(OCc3ccccc3)nc2n(CCC#N)c1=O`: the result was inactive.

On to `Cc1cnc(CNc2ncnc3ccc(-c4ccccc4C#N)cc23)cn1`, for which the outcome was inactive.

In the case of `COC(=O)N1CCC2(CCN(C(=O)Nc3ccc(OC)cc3)CC2)CC1`, the outcome was inactive.

Regarding `O=c1c(-c2cccc(F)c2)nc2cncnc2n1Cc1ccccc1`, the result was inactive.

Regarding `COc1ccc(C(=O)N2CCC3(CC2)CCN(c2cccc(-c4ccccc4)c2)CC3)cc1`, the outcome was inactive.

For `COc1ccc(Oc2ncc3ncc(=O)n(Cc4cccc(OC)c4)c3n2)cc1`, the result was inactive.

As for `COCC(=O)N1CCC2(CCN(Cc3cc(C(F)(F)F)cc(C(F)(F)F)c3)CC2)CC1`, the outcome was inactive.

Consider `O=C(c1csnn1)N1CCC2(CCCN(c3ncccn3)C2)CC1`, for which the outcome was inactive.

Take `O=C(Nc1ccccc1)N1CCC2(CCNCC2)CC1`: the result was inactive.

Turning to `COc1ccccc1CCn1c(=O)c(C)nc2cncnc21`, the result was inactive.

Consider `N#Cc1ccc(CN2CC3(CCN(C(=O)c4csnn4)CC3)C2)cc1`, for which the result was inactive.

In the case of `COc1ccc(Oc2ncc3nc(C)c(=O)n(C4CC4)c3n2)cc1`, the result was inactive.

As to `COCCn1c(=O)c(-c2ccc(OC)cc2)nc2cnc(Oc3ccc(OC)cc3)nc21`, the outcome was inactive.

For the compound `COc1ccc(C(=O)N2CCC[C@@]3(CCN(C)C3)C2)cc1`, the result was inactive.

On to `N#Cc1cccc(NC(=O)N2CC[C@@]3(CCCN(C(=O)c4csnn4)C3)C2)c1`, for which the result was inactive.

Take `COc1ccc(-n2c(=O)c(-c3ccc(F)cc3)nc3cnc(OC)nc32)cc1`: the outcome was inactive.

In the case of `COc1cccc(Cn2c(=O)c(-c3cccs3)nc3cnc(Nc4ccccc4)nc32)c1`, the result was inactive.

Regarding `COc1cccc(Cn2c(=O)c(-c3cccc(F)c3)nc3cncnc32)c1`, the result was inactive.

In the case of `CS(=O)(=O)N1CCC2(CCCN(Cc3cc(C(F)(F)F)cc(C(F)(F)F)c3)C2)CC1`, the result was inactive.

Turning to `N#Cc1ccc(CN2CC[C@@]3(CCCN(C(=O)c4ccco4)C3)C2)cc1`, the outcome was inactive.

Consider `O=c1c(-c2cccc(Cl)c2)nc2cncnc2n1Cc1ccc(F)cc1`, for which the result was inactive.

As to `Cc1cccc(CNc2ncncc2-c2cccc(NS(C)(=O)=O)c2)c1`, the outcome was inactive.

Regarding `CC(=O)N1CCC2(CC1)CCN(C(=O)Nc1cccc(C#N)c1)CC2`, the result was inactive.

As for `COc1cccc(Cn2c(=O)c(-c3cccc(Cl)c3)nc3cncnc32)c1`, the outcome was inactive.

With `O=c1c(-c2ccc(Cl)cc2)nc2cncnc2n1Cc1ccccc1`, the result was inactive.

For `COc1ccc(-c2nc3cnc(OC)nc3n(C3CC3)c2=O)cc1`, the outcome was inactive.

Turning to `O=c1c(-c2ccc(F)c(F)c2)nc2cncnc2n1Cc1ccc(F)cc1`, the result was inactive.

As to `O=C(c1cccc(F)c1)N1CCC2(CC1)CN(C(c1ccccc1)c1ccccc1)C2`, the result was inactive.

For the compound `COc1cccc(Cn2c(=O)c(-c3ccc(Cl)cc3)nc3cnc(N(C)C)nc32)c1`, the outcome was inactive.

Take `O=C(Nc1cccc(F)c1)N1CCC2(CC1)CCN(C(=O)c1cccc(F)c1)CC2`: the result was inactive.

With `COc1ccc(C(=O)N2CCC[C@@]3(CCN(C(=O)Nc4cccc(F)c4)C3)C2)cc1`, the result was inactive.

Turning to `Cn1cccc1C(=O)N1CCC2(CC1)CN(C(=O)Nc1cccc(C#N)c1)C2`, the result was inactive.

On to `COC(=O)N1CCC[C@@]2(CCN(Cc3cc(C(F)(F)F)cc(C(F)(F)F)c3)C2)C1`, for which the outcome was inactive.

Regarding `COc1cccc(Cn2c(=O)c(-c3ccc(F)c(F)c3)nc3cncnc32)c1`, the result was inactive.

For `Cc1noc(C)c1C(=O)N1CCC2(CCCN(c3ncccn3)C2)CC1`, the result was inactive.

Consider `O=c1c(-c2ccc(F)cc2)nc2cnc(Nc3ccccc3)nc2n1C1CC1`, for which the result was inactive.

Consider `COc1ccc(-c2nc3cnc(OC)nc3n(Cc3cccc(OC)c3)c2=O)cc1`, for which the result was inactive.
